92 compounds from PubChem BioAssay AID504408 (Broad Institute, 2011) can be followed below.

Among all 300,000 compounds or so, about 5,200 (1.7%) were called active. What follows is part of a selection rich in actives, with near analogues and random picks from the rest. A number with no mark means an inactive call.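 Rule for the calls: active = mean replicate activation of at least 50% with a set share of replicates each reaching 50%; inconclusive = only one of those two conditions met; inactive = mean below 50% and too few replicates reaching it.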

A short description of this test: HSF-1 activators, primary screen, NIH3T3-HGL cells, MG132 stress, luminescence, single point (AID 504408).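 Note: 0% = median of the neutral control wells and 100% = twice that signal.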 The note with it: NIH3T3-HGL HSF-1 luciferase reporter, MG132, 8 h; at 9 µM; active compounds read high; 100% = twice DMSO control signal.
`O=C1/C(=C\c2ccc(O)cc2)CCC1CNc1ccc(Cl)cc1` (configuration not stated): the activation was -5.88%.

For the compound `Cc1ccc(C(=O)OCc2nc(N)nc(Nc3ccccc3C)n2)cc1`, the activation was -1.52%.

Take `S=C1NC(c2ccccc2)=NCN1c1ccc(Br)cc1`: the activation was 55% (active).

With `CCN(CC(=O)Nc1cccc(S(=O)(=O)N2CCCCC2)c1)Cc1ccccc1`, the activation was 0.93%.

`Cc1cccc(C)c1OCCN1CCOCC1`: the activation is 3.56%.

For `O=C(c1ccncc1)N1CCN(S(=O)(=O)c2cc(C(F)(F)F)cc(C(F)(F)F)c2)CC1`, the activation was 4.51%.

`N#Cc1ccc(-c2ccc(Cl)cc2)nc1Oc1ccc(F)cc1`: the activation was 82.1% (active).

With `COc1ccc2nc(SCc3ccccc3)nc(C)c2c1`, the activation was 68.9% (active).

For `CC(=O)Nc1ccc(Nc2nc3c(S(=O)(=O)c4ccc(C)c(C)c4)nnn3c3ccccc23)cc1`, the activation is 74.4% (active).

`CCCOC(=O)Cc1c(O)c2ccccc2[nH]c1=O`: the activation is -21.7%.

As to `Cc1cc(C)c(C)c(S(=O)(=O)Nc2cccnc2)c1C`, the activation was -8.55%.

For `COc1cc(C2C(C(=O)c3cccs3)=C(O)C(=O)N2CCN2CCOCC2)ccc1OCCC(C)C` (configuration not stated), the activation was -4.43%.

Take `Cc1ccc(O)c(NC(=O)c2cc(-c3ccco3)on2)c1`: the activation is 113% (active).

As for `Nc1cccc(-c2cc(-c3ccccc3)nc(-c3cccc(N)c3)n2)c1`, the activation was -6.32%.

As to `CCc1cc(C(c2ccccc2OC)N2CCOCC2)c(NC(=O)c2ccccc2)s1` (configuration not stated), the activation was 68.8% (active).

As to `Cc1ccc(Cn2c(C)nc3c(c2=O)c2nc4ccccc4nc2n3Cc2ccco2)cc1`, the activation is 100% (active).

Turning to `Cc1nc(=O)c(-c2ccccc2)c(C)n1-c1ccc(Br)cc1`, the activation was 1.48%.

Turning to `COc1ccc(S(=O)(=O)N2CCCCC2)cc1NC(=O)COc1ccccc1`, the activation is 4.76%.

`CCCC(=O)Nc1nc2ccc(NC(=O)c3c(F)c(F)c(OC)c(F)c3F)cc2s1`: the activation is -10.9%.

In the case of `Nc1c(-c2ccccc2)nnn1Cc1ccccc1`, the activation is 17.5%.

In the case of `O=[N+]([O-])c1ccccc1S(=O)(=O)Nc1cccc2cccnc12`, the activation was 144% (active).

For the compound `O=C(/C=C/c1ccc2c(c1)OCO2)NCc1cn2cc(Cl)ccc2n1`, the activation was 1.53%.

Take `COc1ccc(C2CC(c3ccc([N+](=O)[O-])cc3)=NN2C(C)=O)cc1` (configuration not stated): the activation was 22%.

`CCN(C(=O)CSc1nnnn1-c1ccccc1OC)C1CCS(=O)(=O)C1` (configuration not stated): the activation is 26%.

For the compound `O=C(N/N=C/c1ccc([N+](=O)[O-])o1)c1cn(-c2ccccc2)nc1-c1ccc(F)cc1`, the activation was 3.06%.

For `O=C(NCCS(=O)(=O)NCc1ccc(Cl)cc1)c1ccccc1`, the activation was 8.69%.

Regarding `CCCC(=O)Nc1c(O)c2ccccc2[nH]c1=O`, the activation was -31.5%.

Turning to `CCc1ccc(CNC(=O)CCc2nc(-c3cccs3)no2)cc1`, the activation was 3.43%.

Take `N/C(Cc1ccc([N+](=O)[O-])cc1)=N\OC(=O)C1CCCCC1`: the activation was -5.43%.

On to `Cc1ccc(OCCNC(=O)CN2C(=O)NC3(CCCC3)C2=O)cc1`, for which the activation was 2.14%.

Regarding `Cc1ccc(S(=O)(=O)n2cccc2CO)cc1`, the activation is 3.66%.

Regarding `O=C(CCN1C(=O)C2CCCCC2C1=O)Nc1ccc(OC(F)F)cc1` (configuration not stated), the activation is 20.6%.

Regarding `CCN(CC(=O)Nc1c(F)cccc1F)C(=O)c1ccc(-c2ccccc2)cc1`, the activation was 0.0275%.

In the case of `COc1ccc2oc(C(=O)NCc3ccco3)c(C)c2c1`, the activation is 6.69%.

Consider `CCS(=O)(=O)c1ccc2oc(SCC(=O)N3c4ccccc4CC3C)nc2c1` (configuration not stated), for which the activation is -9.09%.

On to `Cc1cc(NC(=O)c2ccccc2C)no1`, for which the activation is 26.1%.

Turning to `Nc1cc(N)nc(SCc2cccc(F)c2)n1`, the activation is 76.5% (active).

Consider `CC(OC(=O)CCC(=O)c1ccccc1)C(=O)Nc1ccc(F)cc1` (configuration not stated), for which the activation is -12.9%.

For `Cc1csc(NC(=O)CSc2nc(=O)n(CCCN(C)C)c3c2CCC3)n1`, the activation is -4.76%.

Take `COc1ccc(C2=NN(C(=O)CCC(=O)O)C(c3cccs3)C2)cc1OC` (configuration not stated): the activation was -7.93%.

As to `CCC(C)NC(=O)C1c2ccccc2C(=O)N1Cc1ccccc1` (configuration not stated), the activation was 16.4%.

Take `COc1ccc(C(=O)c2c3ccc([N+](=O)[O-])cc3[n+]([O-])n2CCCN)cc1`: the activation was 11.6%.

Regarding `CCCCn1c(N)c(N(CC(C)C)C(=O)c2ccc(Br)o2)c(=O)[nH]c1=O`, the activation was -5.41%.

As for `COc1ccc(-n2c(-c3ccc(OC)c(OC)c3)n[nH]c2=S)cc1`, the activation is 3.03%.

Take `COc1cccc(C(=O)NCCS(=O)(=O)NCC2CCCO2)c1` (configuration not stated): the activation is -6.64%.

As to `Nc1nc(Nc2ccccc2)nc(NCCO)c1[N+](=O)[O-]`, the activation was 12.4%.

With `CC(Oc1ccc(F)cc1)C(=O)Nc1ccccc1C(=O)NC1CC1` (configuration not stated), the activation was 6.2%.

Turning to `CCOC(=O)c1c(C)[nH]c(C(=O)OCC(=O)N2CCCC2=O)c1C`, the activation was 16.4%.

`O=C(Nn1c(SCc2ccc([N+](=O)[O-])cc2)nc2ccccc2c1=O)c1ccc(F)cc1`: the activation is 51.9% (active).

Turning to `Cc1cc(C)cc(NC(=O)C2CCN(c3nc(C)cc(C)n3)CC2)c1`, the activation is 11%.

With `Cc1ccc(N(Cc2ccc(C(=O)Nc3ccccc3C(=O)NCc3ccco3)cc2)S(C)(=O)=O)cc1C`, the activation was 87.4% (active).

For `CC(C)Nc1nnc(SC(C)C(=O)N(C)C2CCCCC2)s1` (configuration not stated), the activation is 7.73%.

As for `CC(=O)Nc1ccc(NC(=O)C(C)OC(=O)c2ccccc2C(=O)c2ccc(Cl)c([N+](=O)[O-])c2)cc1` (configuration not stated), the activation was 27.5%.

In the case of `COc1cccc(N(CC(=O)N2CCc3ccccc3C2)S(C)(=O)=O)c1`, the activation is 69.4% (active).

Regarding `COc1cccc(/C=C/c2ccc3ccccc3n2)c1OC(C)=O`, the activation is -16.6%.

As for `CCOC(=O)C1=C(c2ccc(OC)cc2)C(=O)c2ccccc2C1=O`, the activation was 82.9% (active).

With `Nc1nc(-c2ccccc2)cc(-c2ccccc2)n1`, the activation was 21.8%.

As for `COc1cc(/C=N/Nc2nc3ccccc3s2)ccc1O`, the activation was 193% (active).

For `CCOc1ccc(CCNC(=O)COC(=O)c2ccc(F)c(S(=O)(=O)N3CCOCC3)c2)cc1OCC`, the activation is -9.54%.

Take `Brc1ccccc1C1N=C(c2ccccc2)NO1` (configuration not stated): the activation was 9.38%.

In the case of `Cc1ccc2nc(-c3ccc(Br)cc3)cn2c1`, the activation was -34.2%.

Consider `Cn1c(CCN2CCCC2)nc2cc(NS(=O)(=O)c3ccccc3)ccc21`, for which the activation was -1.14%.

As to `CCc1noc(C)c1C(=O)Nc1nc(-c2ccccc2)cs1`, the activation is 6.16%.

As to `O=[N+]([O-])c1ncc(Br)cc1Nc1ccccc1`, the activation is -4.85%.

Regarding `COc1ccc2c(Cl)c(C(=O)NCc3ccco3)sc2c1`, the activation was 59.8% (active).

For the compound `Cn1c(=S)sc2ccc3ccccc3c21`, the activation was -1.53%.

`CN1CCN(C2Cc3ccc(Cl)cc3Sc3ccc(F)cc32)CC1` (configuration not stated): the activation was -3.39%.

In the case of `COc1ccc(OCC(=O)Nc2nnc(-c3ccco3)s2)cc1`, the activation was 3.21%.

In the case of `Cc1cc(C(=O)N/N=C/c2ccccc2[N+](=O)[O-])c(C)o1`, the activation is 58.5% (active).

Regarding `O=C(C(Cl)Cl)N1CCN(c2ccccn2)CC1`, the activation is 3.47%.

As for `O=C(c1ccc(Cl)c(S(=O)(=O)N2CCCCC2)c1)N1CCCCCC1`, the activation was -11.6%.

`C=CCN1C(=O)C(Cc2ccc(OCC)cc2)SC1=Nc1ccc(C(=O)O)cc1` (configuration not stated): the activation was 58.5% (active).

As to `CCOC(=O)C(CCOc1cccc(CC)c1)C(=O)OCC`, the activation was 109% (active).

Take `c1ccc(C[C@H]2CNCCN2CCC23CC4CC(CC(C4)C2)C3)cc1`: the activation was -13.4%.

Consider `O=C(CNC(=O)C12CC3CC(CC(C3)C1)C2)OCC(=O)N1CCCCC1`, for which the activation is 10.8%.

In the case of `O=C(OCc1nnc(-c2ccccc2)o1)c1cc(=O)[nH]c2ccccc12`, the activation was -8.33%.

Consider `Cc1cccc(C(=O)NCC(=O)OCC(=O)N2CC3(C)CC2CC(C)(C)C3)c1` (configuration not stated), for which the activation was 15.9%.

On to `CCn1c(COc2ccc(OC)cc2)nnc1SCC(=O)Nc1cc(OC)ccc1OC`, for which the activation was 19.9%.

In the case of `CC(=O)c1c(C)[nH]c(C(=O)CN2C(=O)NC(C)(C)C2=O)c1C`, the activation is -22.1%.

In the case of `COc1ccc(C(=O)NCC(c2ccco2)N2CCc3ccccc32)cc1OC` (configuration not stated), the activation is 2.97%.

As to `N#CC(=C1CCCC1)c1nc(-c2ccc(Cl)cc2)cs1`, the activation was 62.5% (active).

As to `O=C1NC(c2cccc(Cl)c2)Nc2ccccc21` (configuration not stated), the activation is 19.4%.

Take `Cc1ccc(C(=O)/C=C/c2c(C)nn(-c3ccccc3)c2Cl)cc1`: the activation was 42.3%.

For the compound `Cc1ccc(CNS(=O)(=O)CCNC(=O)c2ccccc2)cc1`, the activation was -0.388%.

For `CC(NC(=O)c1ccccc1F)c1cccc2ccccc12` (configuration not stated), the activation is -4.26%.

With `Cc1ccc(S(=O)(=O)N2CCC(C(=O)OCC(=O)N(C)c3ccccc3)CC2)cc1C`, the activation is -10.4%.

As for `CN(CC(=O)Nc1cccc(F)c1)C(=O)C1CSC2(C)CCC(=O)N12` (configuration not stated), the activation is 1.13%.

In the case of `C/C(=N\NC(=S)Nc1ccc(C)cc1)c1cc2ccccc2o1`, the activation was 7.68%.

For `CC(Sc1nn(-c2ccc(Cl)cc2)c(=S)s1)C(=O)NCC1CCCO1` (configuration not stated), the activation was 3.22%.

Take `CCCc1cc(C(=O)Nc2ccc(Cl)cn2)cs1`: the activation was 43.8%.

With `CC(NC(=O)c1cc(-c2ccccc2)on1)c1ccccc1` (configuration not stated), the activation was 25.2%.

Turning to `CCOc1ccc(NC(=O)CN(C)C(=O)c2c(C)noc2C)cc1OCC`, the activation was 8.14%.
